Experimental data taken from PubChem BioAssay (EPA / NIEHS).
Inconclusive results are not listed. Calls of active or inactive are those of the source. The calls were made as follows: active = hit-call score of the fitted dose curve at least 0.9, where 1 is the maximum; inconclusive = response in the unintended direction; inactive = score below 0.9.

target: PGR (gene 5241) (UniProt P06401); test: NVS_NR_hPR: NovaScreen (NVS) Nuclear Receptor Binding Assay for human Progestron Receptor (PR) (AID 2283360);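 also: active means loss of bound radioligand signal versus DMSO baseline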
Sequence (P06401 whole entry, looked up): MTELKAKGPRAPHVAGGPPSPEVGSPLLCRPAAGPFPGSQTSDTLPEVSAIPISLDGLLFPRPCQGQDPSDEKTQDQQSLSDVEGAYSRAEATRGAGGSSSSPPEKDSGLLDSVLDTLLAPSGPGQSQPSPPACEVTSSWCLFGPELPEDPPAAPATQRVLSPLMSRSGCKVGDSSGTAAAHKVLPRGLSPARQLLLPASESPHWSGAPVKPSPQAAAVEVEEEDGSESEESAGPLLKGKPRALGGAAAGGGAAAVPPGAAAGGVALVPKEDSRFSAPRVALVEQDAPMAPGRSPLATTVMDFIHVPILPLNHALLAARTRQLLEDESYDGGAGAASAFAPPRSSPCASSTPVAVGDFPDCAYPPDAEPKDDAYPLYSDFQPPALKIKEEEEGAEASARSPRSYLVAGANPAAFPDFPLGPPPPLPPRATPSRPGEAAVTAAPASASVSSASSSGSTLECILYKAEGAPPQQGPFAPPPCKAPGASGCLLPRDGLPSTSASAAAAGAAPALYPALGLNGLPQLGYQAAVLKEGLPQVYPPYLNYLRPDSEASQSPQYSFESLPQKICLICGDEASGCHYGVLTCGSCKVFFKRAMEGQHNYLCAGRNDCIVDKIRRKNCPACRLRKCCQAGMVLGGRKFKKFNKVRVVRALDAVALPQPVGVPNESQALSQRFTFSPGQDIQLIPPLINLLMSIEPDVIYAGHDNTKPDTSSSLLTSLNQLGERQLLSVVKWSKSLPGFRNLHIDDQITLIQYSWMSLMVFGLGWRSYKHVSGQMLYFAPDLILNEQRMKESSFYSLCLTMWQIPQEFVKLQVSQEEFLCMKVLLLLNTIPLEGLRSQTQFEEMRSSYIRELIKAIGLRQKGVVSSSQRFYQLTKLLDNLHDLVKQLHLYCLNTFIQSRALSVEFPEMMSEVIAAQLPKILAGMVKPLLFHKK
Protocol: NVS_NR_hPR is a biochemical, single-readout assay that uses extracted gene-proteins from T47D in a cell-free assay. Measurements were taken 18 hours after chemical dosing in a 96-well plate.NVS_NR_hPR is one of one assay component(s) measured or calculated from the NVS_NR_hPR assay. It is designed to make measurements of radioligand binding, a form of binding reporter, as detected with scintillation counting signals by Lysate-based radiodetection technology.Data from the assay component NVS_NR_hPR was analyzed into 1 assay endpoint. This assay endpoint, NVS_NR_hPR, was analyzed in the positive analysis fitting direction relative to DMSO as the negative control and baseline of activity. Using a type of binding reporter, loss-of-signal activity can be used to understand changes in the binding as they relate to the gene PGR. Furthermore, this assay endpoint can be referred to as a primary readout, because the performed assay has only produced 1 assay endpoint. To generalize the intended target to other relatable targets, this assay endpoint is annotated to the nuclear receptor intended target family, where the subfamily is steroidal.
Binding assays used specific radioligands (tritiated, iodinated) with non-radioactive competitive displacement ligands in agonist or antagonist protocols (as indicated) and various reference compounds and inhibitors to titrate specific binding to receptors and transporters. Most enzyme assays (CYPs, kinases, phosphatases, proteases, HDACs) used recombinant protein and specific substrates (fluorescence mostly, some colorimetric and radioactive) and inhibitors, followed by a biochemical separation of substrate and product. All assays for the biochemical HTS were initially run in duplicate at a single concentration (10 uM for CYP450 assays and 25 uM for all others). […] Each assay was run with positive and negative controls, and concurrent controls on every plate. The follow-up (secondary) screen tested active chemical-pairs in concentration series, as well as a few additional assays not tested in the primary screen, some selected negative inactives, and several cases re-run in the concentration series for confirmatory purposes.

SMILES | outcome | AC50
CN=C=S | inactive | –
N#Cc1c(Cl)cccc1Cl | inactive | –
CC(C)Oc1cccc(NC(=O)c2ccccc2C(F)(F)F)c1 | inactive | –
COP(=S)(OC)Oc1ccc([N+](=O)[O-])c(C)c1 | – | 4.97 µM (active)
CCOP(=O)(OCC)Oc1nc(Cl)c(Cl)cc1Cl | inactive | –
Cc1c(COC(=O)[C@@H]2[C@H](/C=C(\Cl)C(F)(F)F)C2(C)C)cccc1-c1ccccc1 | inactive | –
CCOC(=O)C(C)OC(=O)c1cc(Oc2ccc(C(F)(F)F)cc2Cl)ccc1[N+](=O)[O-] (configuration not stated) | inactive | –
CC1(C)C(C=C(Cl)Cl)C1C(=O)OC(C#N)c1cccc(Oc2ccccc2)c1 (configuration not stated) | inactive | –
CNC(=O)Oc1cccc2ccccc12 | inactive | –
CCCCC(O)(Cn1cncn1)c1ccc(Cl)cc1Cl (configuration not stated) | inactive | –
CCN(CC)c1nc(C)cc(OP(=S)(OC)OC)n1 | inactive | –
CC(C)=CC1C(C(=O)OCc2coc(Cc3ccccc3)c2)C1(C)C (configuration not stated) | inactive | –
